Screening results deposited in PubChem BioAssay by Broad Institute.
U2OS ROS induce = raises reactive oxygen species in U2OS cancer cells; U2OS ROS induction, H2DCF-DA fluorescence; ROS induction (% of piperlongumine), % at 10 µM; actives 2% (n = 46,000); in the data active means ROS induction above about 79%, passing the limit was not always enough;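 further: 0% = DMSO vehicle median and 100% = reference compound median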
An asterisk follows results filed as active. This is one part of a sample in which hits are shown more often than they occur.

SMILES	U2OS ROS induce
Cc1ccc(S(=O)(=O)N(C)C[C@@H]2OCCCC[C@@H](C)Oc3ccc(NC(=O)NC4CCCCC4)cc3C(=O)N([C@H](C)CO)C[C@@H]2C)cc1	18
COc1cc(-c2nnc(SCC(=O)c3ccc(Cl)cc3)n2-c2ccccc2)cc(OC)c1OC	0
C[C@@H]1CN([C@@H](C)CO)C(=O)c2cc(NC(=O)CCN3CCOCC3)ccc2O[C@@H]1CN(C)S(=O)(=O)c1ccc(Cl)cc1	-1
CC(C)(C)c1ccc(Oc2ccc(NC(=O)c3ccccc3)cn2)cc1	57
Cc1ccc(S(=O)(=O)N(C)C[C@@H]2Oc3ccc(NS(=O)(=O)c4ccc(Cl)cc4)cc3CC(=O)N([C@@H](C)CO)C[C@@H]2C)cc1	14
Cc1ccc(NC(=O)COC(=O)CSc2n[nH]c(-c3ccccc3)n2)cc1	4
C[C@@H]1CCCCO[C@@H](CN(C)S(=O)(=O)c2ccc(Cl)cc2)[C@@H](C)CN([C@H](C)CO)C(=O)c2cc(NS(=O)(=O)c3ccc(F)cc3)ccc2O1	118*
C[C@H]1CN([C@@H](C)CO)C(=O)c2cccc(NC(=O)Nc3ccc4c(c3)OCO4)c2O[C@@H]1CN(C)Cc1ccc2c(c1)OCO2	9
COCCOC(=O)N1C(=O)[C@@]2(c3cc(C#CCC(C(=O)OC)C(=O)OC)ccc31)[C@H](c1ccccc1OCCO)N1[C@H](c3ccccc3)[C@H](c3ccccc3)OC(=O)[C@H]1[C@@H]2C(N)=O	407*
Cc1nn(C)c2sc(C(=O)N(Cc3ccccn3)Cc3ccccn3)cc12	4
O=C(O)c1cccc(/C=N/NC(=O)c2ccccc2O)c1	3
C[C@H](CO)N1C[C@H](C)[C@H](CN(C)C(=O)Nc2ccccc2F)OCc2cn(nn2)CCCC1=O	7
O=C(CSc1ncnc2sc3c(c12)CCCC3)Nc1cccc(F)c1	-2
C[C@@H]1CN([C@@H](C)CO)C(=O)c2cccc(NC(=O)c3ccncc3)c2O[C@H]1CN(C)C(=O)Nc1ccc(C(F)(F)F)cc1	-2
CSCCC(C(=O)O)N1C(=O)/C(=C/c2cccnc2)SC1=S (stereo unspecified)	-19
C[C@@H]1CN([C@H](C)CO)C(=O)Cc2cc(NC(=O)Cc3cn(C)c4ccccc34)ccc2O[C@@H]1CN(C)Cc1ccc(Oc2ccccc2)cc1	131*
CC1=C(C/C=N/NC(=O)c2cccc(C(=O)NO)c2)C(C)(C)CCC1	-5
COc1ccc(NC(=O)CSc2nc(C)cc(=O)[nH]2)cc1	5
C[C@@H]1CN([C@H](C)CO)C(=O)c2cccc(N(C)C)c2O[C@H]1CN(C)S(=O)(=O)c1ccc(Cl)cc1	-11
Cc1ccc(S(=O)(=O)Nc2cccc3c2O[C@H](CN(C)CC2CC2)[C@H](C)CN([C@H](C)CO)C3=O)cc1	-9
O=c1c2sc3ccccc3c2[nH]c(=S)n1CCCN1CCN(c2ccccc2F)CC1	9
COc1ccc(S(=O)(=O)Nc2cccc3c2O[C@@H](CN(C)Cc2ccc(Oc4ccccc4)cc2)[C@H](C)CN([C@H](C)CO)C3=O)cc1	19
COCCOC(=O)N1C(=O)[C@@]2(c3cc(C#CCNC(N)=O)ccc31)[C@H](C(N)=O)[C@H]1C(=O)O[C@H](c3ccccc3)[C@H](c3ccccc3)N1[C@@H]2c1ccccc1OCCO	17
COc1ccc(S(=O)(=O)Nc2ccc3c(c2)CC(=O)N([C@H](C)CO)C[C@H](C)[C@H](CN(C)S(C)(=O)=O)O3)cc1	0
C[C@@H]1CN([C@H](C)CO)C(=O)c2cc(NC(=O)Nc3ccc(F)cc3)ccc2O[C@@H]1CN(C)C(=O)Nc1ccc2c(c1)OCO2	4
SMILES	U2OS ROS induce
Cc1noc(C)c1NC(=O)Nc1ccc2c(c1)CC(=O)N([C@H](C)CO)C[C@@H](C)[C@@H](CN(C)Cc1ccc3c(c1)OCO3)O2	7
C[C@@H]1CN([C@@H](C)CO)C(=O)CCCn2nncc2CO[C@H]1CN(C)S(=O)(=O)c1ccc(Oc2ccccc2)nc1	138*
C[C@@H]1CN([C@H](C)CO)C(=O)c2cc(NS(=O)(=O)c3cccs3)ccc2O[C@@H]1CN(C)Cc1ccc(-c2ccccc2)cc1	-4
COc1ccc(S(=O)(=O)N(C)C[C@@H]2Oc3ccc(NS(=O)(=O)c4ccccc4)cc3C(=O)N([C@@H](C)CO)C[C@H]2C)cc1	12
CC(=O)O[C@H]1[C@H](Oc2ccccc2COC(=O)C2(O)C=CCCC2=O)O[C@H](CO)[C@@H](O)[C@@H]1O (stereo partly specified)	-5
C[C@@H]1CCCCO[C@H](CN(C)S(=O)(=O)c2ccc(F)cc2)[C@@H](C)CN([C@H](C)CO)C(=O)c2cc(NS(=O)(=O)c3ccccc3)ccc2O1	19
COc1c(O)cc(-c2oc3cc(O)cc(O)c3c(=O)c2O[C@@H]2O[C@@H](C)[C@H](OC(C)=O)[C@@H](O)[C@H]2O)cc1O	5
Cc1cc(Br)ccc1NC(=O)CN(C)S(=O)(=O)c1ccc(Cl)cc1	135*
CNC[C@H]1Oc2ccc(NS(=O)(=O)c3c(C)noc3C)cc2C(=O)N([C@H](C)CO)C[C@@H]1C	-2
COc1ccc(-c2oc3c(OC)c(OC)c(OC)c(O)c3c(=O)c2OC)cc1OC	102*
COc1cc(-c2oc3cc(O)cc(O)c3c(=O)c2O)ccc1O	12
CCOC(=O)c1c(S(=O)(=O)Nc2ccc(Cl)cc2)c(C)n(-c2ccccc2)c1C	12
N#Cc1cc2c(nc1SCCS(=O)(=O)c1nc3ccccc3s1)CCCC2	10
COc1ccc(-c2cc(-c3ccccc3)nc(SCC(=O)N3CCCCC3)c2C#N)cc1	54
COc1cc2c(cc1OC)C(Nc1ccc(Br)cc1)=NC(C)(C)C2	37
COC(=O)COc1cccc(NC(=O)c2ccccc2F)c1	3
COc1cccc(C(=O)c2sc3nsc(SCc4ccccc4)c3c2N)c1	335*
C[n+]1c(-c2ccccc2)csc1NC1CCCCC1	0
O=C(N/N=C/c1c(F)c(F)c(F)c(F)c1F)c1ccccn1	117*
COCCOC(=O)N1C(=O)[C@@]2(c3cc(C#CCC(C(=O)OC)C(=O)OC)ccc31)[C@H](c1ccccc1OCCO)N1[C@H](c3ccccc3)[C@H](c3ccccc3)OC(=O)[C@H]1[C@@H]2C(=O)NC[C@H](O)c1ccccc1	320*
CCC(Sc1nnc(N)s1)C(=O)Nc1sc2c(c1C#N)CCCC2 (stereo unspecified)	-4
COc1ccc(-c2nnc(SCC(=O)c3ccc(F)cc3)n2-c2ccccc2)cc1OC	15
COc1ccc(NC(=O)N(C)C[C@@H]2Oc3ncc(C#Cc4ccc(OC)c(OC)c4)cc3C(=O)N([C@H](C)CO)C[C@@H]2C)cc1	104*
Cn1c(SCC(=O)Nc2c(Cl)cc(Cl)cc2Cl)nnc1-c1ccc(Cl)cc1	31
COc1cc2oc(-c3ccccc3)cc(=O)c2c(OC)c1OC	90*
SMILES	U2OS ROS induce
C[C@H]1CN([C@@H](C)CO)C(=O)c2cccc(NC(=O)Nc3ccc(F)cc3)c2O[C@@H]1CN(C)S(=O)(=O)c1cccs1	17
O=C(CSc1nnc(-c2ccccc2)n1-c1ccccc1)Nc1ccc(Br)cc1	0
COc1cccc(S(=O)(=O)N(C)C[C@@H]2Oc3ncc(C#Cc4cccc(F)c4)cc3C(=O)N([C@H](C)CO)C[C@@H]2C)c1	48
CC(C)N(C(=O)Cn1c(-c2ccco2)nc2ccccc21)c1ccccc1	64
CC1(C)CC(=O)c2c(SCC(=O)NN)sc(C#N)c2C1	3
CCCNC(=O)[C@@]1(Sc2ccc(C)cc2)CC(=O)N(C2CCCCC2)[C@@H]1c1ccc(CO)cc1I	162*
Cc1nc2c(C(=O)NCc3ccc4c(c3)OCO4)cnn2c(C)c1Cc1c(F)cccc1Cl	12
C=C1C(=O)OC2C3=C(C)C(=O)CC3C(C)CC(O)C12 (stereo unspecified)	72
CCCCN1C(C)=NC(C(F)(F)F)(C(F)(F)F)C2=C1CC(C)(C)CC2=O	120*
COc1ccc(C2C(C(=O)O)c3ccccc3C(=O)N2Cc2ccc(Cl)cc2)cc1 (stereo unspecified)	-3
